# Measured values taken from PubChem BioAssay (NCI).
# The panel holds about 83,000 compounds, 20% with a hit somewhere; the sample as a whole holds those more often.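 Compound tested at a single concentration for 48 hours in 96-well plates; a percent growth value below 10 was scored as active.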 Unmarked numbers belong to inactive results. The source made the active and inactive calls.
# Assays:
# Test in all cases: NCI-60 one-dose screen, 48 h (100 = growth as untreated, 0 = no growth, -100 = all killed)
# Settings in all cases: 10 µM unless noted
# NCI-H23 lung = system: NCI-H23 lung
# NCI-H226 lung = system: NCI-H226 lung
# NCI-H322M lung = system: NCI-H322M lung
# HOP-62 NSCLC = system: HOP-62 NSCLC
# NCI-H460 lung = system: NCI-H460 lung
# HOP-92 NSCLC = system: HOP-92 NSCLC
# NCI-H522 lung = system: NCI-H522 lung
# 786-0 renal = system: 786-0 renal
# COLO 205 colon = system: COLO 205 colon
# DU-145 prostate = system: DU-145 prostate
# K-562 leukemia = system: K-562 leukemia
# MALME-3M melanoma = system: MALME-3M melanoma
# MDA-MB-231 breast = system: MDA-MB-231 breast
# RXF 393 renal = system: RXF 393 renal
# SF-268 CNS = system: SF-268 CNS
# SF-295 CNS = system: SF-295 CNS
# SF-539 CNS = system: SF-539 CNS
# UACC-257 melanoma = system: UACC-257 melanoma
# M14 melanoma = system: M14 melanoma
# A549/ATCC NSCLC = system: A549/ATCC NSCLC
Compound,growth (NCI-H23 lung),growth (NCI-H226 lung),growth (NCI-H322M lung),growth (HOP-62 NSCLC),growth (NCI-H460 lung),growth (HOP-92 NSCLC),growth (NCI-H522 lung),growth (786-0 renal),growth (COLO 205 colon),growth (DU-145 prostate),growth (K-562 leukemia),growth (MALME-3M melanoma),growth (MDA-MB-231 breast),growth (RXF 393 renal),growth (SF-268 CNS),growth (SF-295 CNS),growth (SF-539 CNS),growth (UACC-257 melanoma),growth (M14 melanoma),growth (A549/ATCC NSCLC)
CC[C@@H](C(=O)[C@@H](C)[C@@H](O)[C@H](C)[C@@H]1O[C@@H]([C@@H](CC)C(=O)ONC(=O)c2ccccc2O)CC[C@@H]1C)C1O[C@]2(C=CC(=O)[C@]3(CC[C@@](C)([C@H]4CC[C@](O)(CC)[C@H](C)O4)O3)O2)[C@H](C)C[C@@H]1C (some centres undefined),23.1%,52.7%,70%,58.3%,33.5%,37.3%,23.9%,61.7%,11.6%,40.3%,28.6%,4.34% (active),50.9%,35.2%,54.2%,44.7%,27.5%,38.3%,63.6%,–
CN(C)CCCn1c2c(c3ccncc3c1=O)C(=O)c1ccccc1-2,-23.1% (active),-53.1% (active),21.2%,-11.4% (active),-9.77% (active),-18.1% (active),-22.5% (active),5.98% (active),–,-8.23% (active),-61.6% (active),-55.8% (active),8.66% (active),-15.7% (active),-15.3% (active),1.81% (active),-17% (active),-30.3% (active),-36.5% (active),30.2%
CC1(C)N=C(N)N=C(N)N1c1cc(Cl)ccc1Cl,74.4%,94.3%,119%,92.8%,32.3%,94%,52.7%,110%,–,6.66% (active),71.2%,125%,92.6%,78.7%,75.1%,51.5%,85.8%,94.7%,94%,86.7%
Cc1nn(-c2ccc([N+](=O)[O-])cc2)c2ncnc(N/N=C/c3ccccc3O)c12,15.3%,35%,13.4%,-2.87% (active),0.666% (active),36.6%,0.557% (active),3.2% (active),–,20.7%,11.2%,2.12% (active),29%,15.7%,9.25% (active),12.6%,7.49% (active),13.2%,-17.7% (active),13%
CC1(C)N=C(N)N=C(N)N1c1ccc(S(=O)(=O)Nc2nccs2)cc1,101%,101%,104%,95.8%,104%,87.2%,91.1%,99.5%,105%,103%,98.9%,99.3%,103%,105%,94.3%,101%,95.1%,98.5%,99.6%,–
COc1ccc2c(c1)CC[C@@H]1[C@@H]2CC[C@]2(C)c3c(cc(C#N)c4c3sc3ccccc34)C[C@@H]12,99.4%,99.2%,108%,99.5%,115%,62.4%,96.5%,111%,110%,121%,88.5%,108%,107%,106%,100%,103%,105%,99.9%,161%,–
COc1cc(-c2ccc[nH]2)[nH]c1/C=C1\N=C(C)C(CC(=O)OCC(C)(C)C)=C1C,-46.8% (active),-55.5% (active),-49.7% (active),-70.9% (active),-67.3% (active),-51.3% (active),-62.8% (active),-88.1% (active),-61.9% (active),-73.9% (active),-42.9% (active),-76.3% (active),-57.2% (active),-82.3% (active),-70.8% (active),-81.8% (active),-69.3% (active),-81.4% (active),-86.3% (active),–
COc1ccc(Oc2ccc(/C=C/C(=O)c3ccc(OC)c(OC)c3)cc2)cc1,83.7%,90.9%,86.7%,118%,93.9%,83.7%,57.4%,103%,91.9%,76.6%,66%,92.9%,94.3%,101%,97.1%,87%,100%,78.6%,92.9%,–
O=C(NN1C(=O)CSC1c1cccc([N+](=O)[O-])c1)c1ccc(NC(=O)c2ccccn2)cc1 (centres undefined),94.4%,106%,90.5%,95.4%,102%,104%,95.3%,96.9%,103%,94.1%,100%,94.4%,113%,115%,96.1%,97.2%,99.8%,99%,102%,–
O=C(Nc1cc(Cl)cc(Cl)c1)Oc1c(Cl)c(Cl)c(Cl)c(Cl)c1Cl,57%,72.5%,99.2%,94.4%,72.6%,-18.7% (active),38.9%,81.1%,80.7%,83.7%,41.4%,80.6%,77.8%,79.7%,77.3%,59.8%,76.8%,83.7%,87.3%,–
Cc1cccc(NC(=O)Cn2cc(CN3CCN(c4ccnc5cc(Cl)ccc45)CC3)nn2)c1,89.4%,75.5%,93.1%,80.1%,94%,56.3%,80.3%,101%,98.6%,106%,71.6%,92.5%,78.2%,90.7%,81.8%,93.7%,93.4%,105%,92.5%,–
CC(=O)O[C@H]1CC[C@]2(C)[C@H]3CC=C4[C@@H]5CC(C)(C)CC[C@]5(C(=O)N5CCN(CCC#N)CC5)CC[C@@]4(C)[C@]3(C)CC[C@H]2C1(C)C,45.3%,48.9%,53.3%,41.2%,-1.52% (active),56.7%,38.9%,47.4%,–,57.8%,10%,26%,48.5%,74.3%,51.8%,65.5%,16.7%,18.1%,35.7%,25.6%
OC1(c2ccccc2)c2ccccc2N(c2ccccc2)c2ccc(Cl)cc21 (centres undefined),-49.4% (active),-80.7% (active),-90.3% (active),-91.7% (active),-48.4% (active),-76.8% (active),-86.8% (active),-94.6% (active),-85.7% (active),-90.6% (active),-11.4% (active),-93.1% (active),-77% (active),-83% (active),-72.4% (active),-57.6% (active),-82.6% (active),-58.8% (active),-79.5% (active),–
CC[C@H](Nc1nc(N)nc(C)c1C#N)c1nc2cccc(CN(C)c3ncc(C(=O)NO)cn3)c2c(=O)n1-c1ccccc1,11.6%,24.3%,5.95% (active),11.4%,10.8%,-28.3% (active),-45.2% (active),11.9%,–,18.5%,8.69% (active),8.44% (active),-12.6% (active),-61% (active),12.1%,-8.31% (active),8.35% (active),-20.8% (active),9.1% (active),27.4%
C=CCN=c1sc(-c2ccc3ccccc3c2)cn1NC(=O)c1cc2ccc1CCc1ccc(cc1)CC2,55.8%,75.2%,97.6%,75.2%,52.3%,59.6%,76.4%,70.1%,44.5%,75%,35%,76.7%,92.9%,74.1%,62.3%,46%,77.9%,48.7%,75.6%,–
CCN(CC)CCN1C(=O)c2c(c3c4ccccc4[nH]c3c3ccc4ccccc4c23)C1=O,-67.8% (active),87.5%,87%,55.3%,16.3%,66.2%,67.8%,-96.7% (active),–,-92.3% (active),-33% (active),-85.7% (active),-78.9% (active),47.1%,-45% (active),48.3%,-85.7% (active),105%,-85% (active),-60.9% (active)
